The results in this text go back to PubChem BioAssay (Tox21).

Where “and” joins values, the source holds several entries; their conditions need not be identical. Equal values may be shown once. Records with an inconclusive call do not appear. The source holds several records for some structures; these can differ, active in one and inactive in another. Calls of active or inactive are those of the source. Unless noted, the call rests on the fitted dose curve.

Experiment [1] in a line: Nuclear factor erythroid 2-related factor 2/antioxidant responsive element (Nrf2/ARE) small molecule agonists: qHTS cell viability counter screen in human keratinocytes (AID 1919968; active means well fitted curve in the direction sought with a large enough effect in the repeat runs; an effect the other way counts as inactive or inconclusive; further: nearly all actives have a fitted effect of over 55% in size; further: potency means the concentration at half of the fitted maximal effect). The method, boiled down: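 CellTiter-Fluor fluorescence, read 1 h after reagent, gave viability in the same wells as the ARE-luciferase assay. KeratinoSens cells (1,500/well) had 23 h compound exposure at 37 C/5% CO2 following 5 h plating.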

A short description of experiment [2]: Nuclear factor erythroid 2-related factor 2/antioxidant responsive element (Nrf2/ARE) small molecule agonists: luciferase reporter gene qHTS assay in human keratinocytes (AID 1919969). Further: nearly all actives have a fitted effect of over 35% in size. Further: potency means the concentration at half of the fitted maximal effect. In general terms: A reporter such as luciferase makes a cellular process visible.
Experiment [3] has as its target KiSS-1 receptor (Homo sapiens) (UniProt Q969F8). The experiment is described as follows: Human kisspeptin (KISS1R) small molecule agonists, calcium flux assay in KISS1R-HEK293 cells (AID 1920064; active means well fitted curve in the direction sought with a large enough effect in the repeat runs; an effect the other way counts as inactive or inconclusive). The method, boiled down:
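Agonist mode: intracellular calcium rise tracked at 1 s intervals over 3 min (480/540 nm) immediately after compound addition to dye-loaded KISS1R-HEK293 stable cells. Each compound tested at 15 concentrations in triplicate.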

Experiment [4] can be described thus: G protein-coupled receptor (GPCR) small molecule agonists, calcium flux assay: HEK293 wild type cell line counter screen (AID 1920065). In short, it runs like this: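 Calcium flux counter screen: compound added in agonist mode at 15 concentrations in triplicate to dye-loaded parental HEK293 cells. Fluorescence (480/540) read kinetically for 3 min; ATP served as positive control.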
(Calcium flux is commonly read through the fluorescence of an indicator in the cells.)

The nature of experiment [5]: p53 small molecule agonists, cell-based qHTS assay with rat liver microsomes (AID 1963578). The method, boiled down:
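Metabolic activation by rat liver microsomes and NADPH, each 0.5 mg/mL final, added right after compounds to p53RE-bla reporter cells (4,000/well, plated 5 h earlier). 16 h at 37 C, then LiveBLAzer substrate for 2 h at room temperature in the dark; fluorescence read-out.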
Background: Quantitative high-throughput screening tests each substance at several concentrations.

Experiment [6] can be described thus: p53 small molecule agonists, cell-based qHTS assay with human liver microsomes: qHTS cell viability counter screen (AID 1963579). Further: nearly all actives have a fitted effect of over 45% in size. Further: potency means the concentration at half of the fitted maximal effect. In short, it runs like this: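 Metabolic activation used human liver microsomes and NADPH, both 0.5 mg/mL final, over 16 hours at 37 C on p53RE-bla cells (4,000/well). Cytotoxicity measured by CellTiter-Glo luminescence, 30 min at room temperature.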

Experiment [7] in a line: p53 small molecule agonists, cell-based qHTS assay with rat liver microsomes: qHTS cell viability counter screen (AID 1963580). Further: nearly all actives have a fitted effect of over 45% in size. Further: potency means the concentration at half of the fitted maximal effect. In short, it runs like this:
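Cytotoxicity counter screen: intracellular ATP read by CellTiter-Glo luminescence in the p53 reporter wells. HCT-116 p53RE-bla cells were treated for 16 h at 37 C alongside rat liver microsomes and NADPH, each 0.5 mg/mL final.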

Experiment [8] is described as follows: p53 small molecule agonists, cell-based qHTS assay: qHTS cell viability counter screen (AID 1963581). Further: nearly all actives have a fitted effect of over 45% in size. The method, boiled down: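 Counter screen read by CellTiter-Glo luminescence (ATP content, 30 min at room temperature), run in the same wells as the beta-lactamase reporter read. HCT-116 p53RE-bla cells saw compounds for 16 h at 37 C.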
Experiment [9] can be described thus: p53 small molecule agonists, cell-based qHTS assay (AID 1963582; active means well fitted activation curve with a large enough effect in the signal ratio in the repeat runs, not every such curve was filed as active; the % refers to the signal ratio; further: potency means the concentration at half of the fitted maximal effect). The method, boiled down: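 Read-out is beta-lactamase FRET fluorescence after 2 h at room temperature with LiveBLAzer B/G substrate. p53 response element-bla cells were treated 16 h at 37 C with compounds in DMSO, added 5 h after seeding.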
Experiment [10] is described as follows: cAMP Responsive Elements (CRE) small molecule agonists, cell-based qHTS assay (AID 1963590). The method, boiled down:
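Agonist mode: compound added to CRE-bla HEK 293T cells (2,000/well, 18 h after plating) for 3 h at 37 C/5% CO2. Reporter activity detected via FRET beta-lactamase substrate, 2 h room-temperature loading.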

Experiment [11] deals with Beta-2 adrenergic receptor (Homo sapiens) (UniProt P07550). The experiment in a line: Adrenergic beta2 receptor (ADRB2) small molecule antagonists, cell-based qHTS assay (AID 1963592). Further: series mostly up to about 92 µM; nearly all actives have a fitted effect of over 50% in size. The method, boiled down: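 Assay format: CHO-ADRB2 cells, 18-20hr seeding at 37C/5% CO2, then compound plus 1nM isoproterenol agonist mix for 0.5hr RT. Homogeneous time-resolved fluorescence cAMP detection after 1hr, expressed as 665/615 nm ratio.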

Experiment [12] concerns the target D(2) dopamine receptor (Homo sapiens) (UniProt P14416). The experiment is described as follows: Dopamine D2 receptor (DRD2) small molecule agonists, cell-based qHTS assay (AID 1963594). Further: nearly all actives have a fitted effect of over 35% in size. In short, it runs like this:
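cAMP accumulation in DRD2-HEK293 cells measured by HTRF after 1 h detection; compounds added 10 min before NKH477 (200nM […]) forskolin-analogue stimulation, 30 min at room temperature, with Ro20-1724 present at 0.1 mM final.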

The target is the same in experiment [13]. The experiment is described as follows: Dopamine D2 receptor (DRD2) small molecule antagonists, cell-based qHTS assay (AID 1963595; active means well fitted inhibition curve with a large enough effect in the signal ratio in the repeat runs, with a control signal flat; the % refers to the signal ratio). The method, boiled down: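 Cells were plated and grown for 24 h at 37 °C. Ro20-1724 (0.1 mM final) went in first, then compound for 10 min. NKH477 (200 nM) with quinpirole (12 nM) followed for 30 min at RT, then HTRF detection reagents for 1 h.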

Experiment [14] deals with 5-hydroxytryptamine receptor 2A (Homo sapiens) (UniProt P28223). The experiment is described as follows: 5-hydroxytryptamine receptor 2A (HTR2A) small molecule antagonists, cell-based qHTS assay (AID 1963586). Further: nearly all actives have a fitted effect of over 45% in size. In short, it runs like this:
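CHO cells stably expressing human HTR2A were plated for 18 h at 37 C, then loaded with calcium dye for 1 h. Compounds were preincubated 5 min at room temperature before DOI (4 nM solution) was added. Kinetic fluorescence was read for 3 min.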

Experiment [15] has the same target. The experiment in a line: 5-hydroxytryptamine receptor 2A (HTR2A) small molecule agonists, cell-based qHTS assay (AID 1963587). Further: nearly all actives have a fitted effect of over 30% in size. In short, it runs like this:
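Kinetic calcium-flux fluorescence (2 min, 1 sec intervals) after compound addition in agonist mode. HTR2A-CHO cells were cultured 18 h, then dye-loaded 1 h at 37 C.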

Experiment [16] deals with Muscarinic acetylcholine receptor M1 (Homo sapiens) (UniProt P11229). The experiment in a line: Cholinergic receptor muscarinic 1 (CHRM1) small molecule antagonists, cell-based qHTS assay (AID 1963588). Further: nearly all actives have a fitted effect of over 40% in size. In short, it runs like this: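 Compounds were tested at 15 concentrations in three independent runs. Dye-loaded CHRM1-CHO cells were exposed 5 min at room temperature before stimulation by acetylcholine added at 50nM. Intracellular calcium was read kinetically on FDSS for 3 min.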

Experiment [17] shares this target. The experiment is described as follows: Cholinergic receptor muscarinic 1 (CHRM1) small molecule agonists, cell-based qHTS assay (AID 1963589). Further: nearly all actives have a fitted effect of over 35% in size. The method, boiled down: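 Agonist-mode calcium-flux screen: compounds at 15 concentrations, three independent runs, were pin-transferred onto dye-loaded human CHRM1-CHO cells. Fluorescence was then recorded kinetically every second over minutes.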

Experiment [18] is described as follows: cAMP Responsive Elements (CRE) small molecule antagonists, cell-based qHTS assay (AID 1963591; active means well fitted inhibition curve with a large enough effect in the signal ratio in the repeat runs, not every such curve was filed as active; the % refers to the signal ratio; further: potency means the concentration at half of the fitted maximal effect). In short, it runs like this:
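Antagonist mode: compounds are added alongside the adenylyl cyclase activator NKH477 (0.25 uM final) to CRE-bla HEK293T cells for 3 h. LiveBLAzer FRET substrate, 2 h at room temperature, reports bla expression.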

Experiment [19] deals with Beta-2 adrenergic receptor (Homo sapiens) (UniProt P07550). The experiment is described as follows: Adrenergic beta2 receptor (ADRB2) small molecule agonists, cell-based qHTS assay (AID 1963593).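 Further: CHO cells stably overexpressing human ADRB2.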 In short, it runs like this:
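CHO cells stably over-expressing ADRB2 were plated overnight at 37C, then dosed with compounds plus a stimulation mix containing 100uM IBMX and 25uM Ro-20-1724 for 0.5hr at room temperature. cAMP was measured by HTRF competition, 1hr.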

Experiment [20] can be described thus: p53 small molecule agonists, cell-based qHTS assay with human liver microsomes (AID 1963577).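 Further: p53 response element beta-lactamase reporter cells with liver microsomes plus NADPH.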 In short, it runs like this: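 With metabolic activation: human liver microsomes (0.5 mg/mL final) plus NADPH (0.5 mg/mL final) added alongside compounds to p53RE-bla cells; 16 h 37 C exposure; beta-lactamase read by LiveBLAzer fluorescence.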

Chain of D(2) dopamine receptor (Homo sapiens) (P14416 whole entry, looked up): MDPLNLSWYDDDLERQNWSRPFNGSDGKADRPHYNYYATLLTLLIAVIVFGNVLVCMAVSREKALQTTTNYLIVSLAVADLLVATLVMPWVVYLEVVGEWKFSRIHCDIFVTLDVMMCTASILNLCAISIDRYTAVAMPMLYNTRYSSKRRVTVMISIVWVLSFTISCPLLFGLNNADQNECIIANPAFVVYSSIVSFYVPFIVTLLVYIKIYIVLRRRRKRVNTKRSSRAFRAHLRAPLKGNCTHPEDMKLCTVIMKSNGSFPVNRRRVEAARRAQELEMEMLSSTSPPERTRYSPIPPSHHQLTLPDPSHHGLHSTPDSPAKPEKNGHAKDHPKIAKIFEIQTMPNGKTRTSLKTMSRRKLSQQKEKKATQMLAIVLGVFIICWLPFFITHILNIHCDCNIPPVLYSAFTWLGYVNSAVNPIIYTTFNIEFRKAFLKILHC
Chain of Beta-2 adrenergic receptor (Homo sapiens) (P07550 whole entry, looked up): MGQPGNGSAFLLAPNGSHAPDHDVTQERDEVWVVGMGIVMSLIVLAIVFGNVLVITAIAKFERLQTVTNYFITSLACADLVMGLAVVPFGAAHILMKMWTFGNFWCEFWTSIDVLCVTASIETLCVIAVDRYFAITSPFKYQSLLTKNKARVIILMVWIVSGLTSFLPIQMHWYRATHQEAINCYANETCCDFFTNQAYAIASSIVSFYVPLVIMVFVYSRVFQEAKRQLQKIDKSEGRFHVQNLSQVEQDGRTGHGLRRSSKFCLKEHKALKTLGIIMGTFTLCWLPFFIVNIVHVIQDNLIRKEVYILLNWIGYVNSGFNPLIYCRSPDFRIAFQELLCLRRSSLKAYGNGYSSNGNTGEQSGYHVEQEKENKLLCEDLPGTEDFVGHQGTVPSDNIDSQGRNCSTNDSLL
Chain of Muscarinic acetylcholine receptor M1 (Homo sapiens) (P11229 whole entry, looked up): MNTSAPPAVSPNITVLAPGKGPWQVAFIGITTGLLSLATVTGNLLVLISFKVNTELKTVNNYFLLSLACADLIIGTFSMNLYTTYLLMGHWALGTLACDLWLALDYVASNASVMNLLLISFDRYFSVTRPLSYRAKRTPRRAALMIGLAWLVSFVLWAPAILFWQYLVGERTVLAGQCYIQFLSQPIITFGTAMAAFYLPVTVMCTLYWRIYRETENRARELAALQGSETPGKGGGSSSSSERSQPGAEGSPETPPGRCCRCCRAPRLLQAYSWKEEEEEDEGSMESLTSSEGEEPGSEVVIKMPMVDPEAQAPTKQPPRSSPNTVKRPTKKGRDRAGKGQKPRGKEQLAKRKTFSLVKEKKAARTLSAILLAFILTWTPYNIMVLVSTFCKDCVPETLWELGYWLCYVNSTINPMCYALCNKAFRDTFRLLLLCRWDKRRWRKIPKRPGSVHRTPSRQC
Chain of 5-hydroxytryptamine receptor 2A (Homo sapiens) (P28223 whole entry, looked up): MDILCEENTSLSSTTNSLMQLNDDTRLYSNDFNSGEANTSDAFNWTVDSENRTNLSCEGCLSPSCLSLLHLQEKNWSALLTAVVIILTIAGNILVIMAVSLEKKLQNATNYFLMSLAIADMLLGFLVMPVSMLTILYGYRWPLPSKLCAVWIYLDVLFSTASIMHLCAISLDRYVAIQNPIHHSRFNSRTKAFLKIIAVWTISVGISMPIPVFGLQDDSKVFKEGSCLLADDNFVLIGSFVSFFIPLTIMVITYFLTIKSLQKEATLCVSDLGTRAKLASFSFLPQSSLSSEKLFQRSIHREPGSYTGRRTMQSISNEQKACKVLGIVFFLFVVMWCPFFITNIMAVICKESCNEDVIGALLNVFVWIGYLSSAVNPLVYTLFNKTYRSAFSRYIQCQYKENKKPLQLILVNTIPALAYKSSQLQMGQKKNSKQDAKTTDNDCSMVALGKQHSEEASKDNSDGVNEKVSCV
Chain of KiSS-1 receptor (Homo sapiens) (Q969F8 whole entry, looked up): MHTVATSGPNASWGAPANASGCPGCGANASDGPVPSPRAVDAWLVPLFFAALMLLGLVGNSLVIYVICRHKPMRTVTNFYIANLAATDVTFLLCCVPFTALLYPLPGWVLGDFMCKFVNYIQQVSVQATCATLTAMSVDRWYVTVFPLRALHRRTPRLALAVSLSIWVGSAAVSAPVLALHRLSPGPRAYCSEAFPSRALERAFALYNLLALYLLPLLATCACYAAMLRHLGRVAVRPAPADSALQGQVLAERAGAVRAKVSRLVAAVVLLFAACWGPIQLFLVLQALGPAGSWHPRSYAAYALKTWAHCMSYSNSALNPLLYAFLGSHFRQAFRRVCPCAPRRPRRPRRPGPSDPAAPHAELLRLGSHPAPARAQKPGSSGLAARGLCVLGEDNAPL

On to `Oc1ccc(OCc2ccccc2)cc1`, for which the Potency result in [1], in experiment [3], in [4], in experiment [5], in [6] and in experiment [7] was “inactive” throughout. Besides, the Potency result in [8], in experiment [9], in experiment [10], in experiment [11], in experiment [12] and in experiment [13] was “inactive” in each case. Also, the Potency in [2] is 8.45 µM (active).

`CCOc1ccccc1OCC`: the Potency result in [1], in [2], in experiment [3], in experiment [4], in [5] and in [6] was “inactive” in each case. Moreover, the Potency result in [7], in [8], in experiment [9], in experiment [14], in [15] and in experiment [16] was “inactive” each time. Also, the Potency entry in [17], in experiment [10], in experiment [18], in experiment [11], in [19] and in experiment [12] was “inactive” throughout. Further, the Potency result in experiment [13] is “inactive”.

For the molecule `COC(=O)/C=C/c1ccccc1`, the Potency result in experiment [1], in [2], in experiment [3], in experiment [4], in experiment [6] and in experiment [7] was “inactive” in each case. In addition, the Potency entry in [8], in experiment [14], in [15], in [16], in experiment [17] and in [10] was “inactive” each time. The Potency result in [18], in [11], in experiment [19], in experiment [12] and in experiment [13] was “inactive” each time.

In the case of `CCOc1c(N2CCOCC2)cnn(C)c1=O`, the Potency result in experiment [1], in experiment [2], in experiment [3], in experiment [4], in experiment [20] and in experiment [5] was “inactive” in each case. Moreover, the Potency result in [6], in experiment [7], in experiment [9], in [14], in experiment [15] and in experiment [16] was “inactive” in each case. Also, the Potency result in experiment [17], in experiment [10], in experiment [18], in experiment [11], in [19] and in [12] was “inactive” throughout. Also, the Potency result in experiment [13] is “inactive”.

As for `Cn1sccc1=O`, the Potency is 43.3 µM (active) and 13.7 µM (active) in experiment [1]; 13.7 µM (active) and 6.86 µM (active) in experiment [2]; 28.9 µM (active) and inactive in experiment [6]; 18.2 µM (active) in experiment [7]. Further, the Potency entry in experiment [3], in experiment [4], in experiment [8], in [14], in experiment [15] and in experiment [16] was “inactive” each time. Besides, the Potency entry in experiment [17], in [10], in experiment [18], in [11], in experiment [19] and in [12] was “inactive” throughout. The Potency result in experiment [13] was “inactive”.

For `COC(=O)c1ccc(C)cc1C1=NC(C)(C(C)C)C(=O)N1` (stereo not drawn), the Potency result in experiment [1], in experiment [2], in [3], in [4], in experiment [5] and in experiment [6] was “inactive” each time. The Potency result in experiment [7], in experiment [8], in [14], in experiment [15], in experiment [16] and in experiment [17] was “inactive” in each case. The Potency entry in [10], in experiment [18], in [11] and in [13] was “inactive” each time.

`CC(=O)c1cc2ccccc2s1`: the Potency result in [1], in [2], in [3], in experiment [4], in experiment [20] and in experiment [5] was “inactive” each time. Moreover, the Potency entry in [7], in experiment [8], in experiment [9], in [14], in experiment [15] and in experiment [16] was “inactive” in each case. Moreover, the Potency result in experiment [17], in experiment [10], in experiment [18], in experiment [11], in experiment [19] and in [13] was “inactive” throughout.

Consider `COc1cccc2c1C(=O)c1c(O)c3c(c(O)c1C2=O)C[C@@](O)(C(=O)CO)C[C@@H]3O[C@H]1C[C@H](N)[C@H](O)[C@H](C)O1`, for which the Potency was 7.5 µM (active) in experiment [1]; 2.73 µM (active) and 6.68 µM (active) in experiment [2]; 0.457 µM (active) in experiment [9]; 26.6 µM (active) in [18]. In addition, the Potency entry in experiment [3], in experiment [4], in [20], in experiment [5] and in experiment [6] was “inactive” throughout.
